An excerpt weighted towards active compounds, which were near 0.71% of everything screened.
GoLoco inh red – inhibitors of human Gai1-RGS12 GoLoco interaction (red fluorophore); Gai1:RGS12 GoLoco peptide FP, rhodamine, 10 min; P63096; Potency, µM (doses to about 61.6 µM), without a hit: at the highest dose activity, negative = inhibition, actives largely listed as inhibitors; actives 0.44% (n = 230,000); active = well fitted inhibition curve with a large enough effect, not every such curve was filed as active; inactive = no such curve, though single readings can be large or run the other way; note: % is set by controls: 0 for no effect and ±100 for the full control effect; nearly all actives have a fitted effect of over 30% in size
BLM inh – Bloom syndrome helicase (human) inhibition | recombinant BLM DNA unwinding, fluorescence dequenching | Potency, µM (highest dose often 56.1 µM), for the others: top-dose activity change, negative = inhibition, hits mostly inhibitors | actives 0.2% (n = 350,000) | AID 2528;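 note: plate controls were vehicle for no effect and no enzyme for full effect; nearly all actives have a fitted effect of over 35% in size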
RECQ1 inh-1 – RECQ1 (human) helicase inhibition; RECQ1 DNA unwinding, red fluorescence kinetic read; actives 0.54% (n = 240,000); P46063; Potency, µM (doses to about 57.3 µM), for the others: at the top dose activity, negative = inhibition, hits mostly inhibitors;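 note: plate controls were vehicle for no effect and no enzyme for full effect; nearly all actives have a fitted effect of over 30% in size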
Target sequence (P46063 whole entry, looked up): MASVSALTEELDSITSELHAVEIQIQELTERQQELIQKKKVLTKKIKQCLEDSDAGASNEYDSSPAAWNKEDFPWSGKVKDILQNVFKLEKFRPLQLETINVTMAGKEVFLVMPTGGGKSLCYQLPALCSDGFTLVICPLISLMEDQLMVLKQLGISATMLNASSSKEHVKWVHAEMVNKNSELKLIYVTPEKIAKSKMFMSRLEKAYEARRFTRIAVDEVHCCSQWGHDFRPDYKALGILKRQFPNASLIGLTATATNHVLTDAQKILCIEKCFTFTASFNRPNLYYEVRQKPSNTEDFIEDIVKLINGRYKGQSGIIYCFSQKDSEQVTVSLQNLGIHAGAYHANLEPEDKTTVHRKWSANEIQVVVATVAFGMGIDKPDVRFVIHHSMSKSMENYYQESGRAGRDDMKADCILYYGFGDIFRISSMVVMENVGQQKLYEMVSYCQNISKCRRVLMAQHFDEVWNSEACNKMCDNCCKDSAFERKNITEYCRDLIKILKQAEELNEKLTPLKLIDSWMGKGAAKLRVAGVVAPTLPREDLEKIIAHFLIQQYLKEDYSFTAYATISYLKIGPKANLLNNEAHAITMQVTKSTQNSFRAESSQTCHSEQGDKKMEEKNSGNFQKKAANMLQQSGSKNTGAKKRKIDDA
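RECQ1T1 50 nM; forked duplex (20 bp + 30-nt ss tails) 200 nM, ATP 2 mM final; pH 8.0, 2 mM MgCl2, 2.5 ug/ml poly(dI-dC); 15 min compound preincubation; discontinuous kinetic read over 2 h at RT.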
TR SRC2 fluor cs – Texas Red fluorescence interference in TRb-SRC2 counter-screen; Potency, µM (titrated, usually from 106 µM), inactives show at the highest dose fluorescence change, negative = quenching; TRb/SRC2 Texas Red total fluorescence interference; actives 0.29% (n = 280,000); active = well fitted curve in either direction with a large enough effect; inconclusive = small, poorly fitted or top-dose-only effect; note: % is set by controls: 0 for no effect and ±100 for the full control effect
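Human TRb ligand-binding domain at 0.6 uM with 20 nM Texas Red SRC2 peptide in Tris buffer containing 1 uM T3 and 5% DMSO, incubated with compound 5 h at ambient temperature. Total fluorescence (555/632 nm) calculated as parallel + 2 × perpendicular.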
TRb SRC2 PPI – TRbeta-SRC2 interaction inhibition | P10828 | TRbeta-SRC2 peptide binding, fluorescence polarization; receptor liganded with 1 µM T3 | Potency, µM (highest dose often 106 µM), for inactives: at the highest dose activity change, negative = inhibition, most hits filed as inhibitors | actives 0.065% (n = 280,000) | AID 1469;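 note: plate controls were bound peptide for no effect and peptide without receptor for full effect; nearly all actives have a fitted effect of over 50% in size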
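Fluorescence polarization of 20 nM Texas Red SRC2 peptide with 0.6 uM human TRb ligand-binding domain, in Tris buffer with 1uM T3 and 5% DMSO. Incubated 5 hr ambient; normalized to unbound and bound controls.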
ERG Ets-DNA blk – blocks human ERG Ets domain binding to DNA | actives 0.028% (n = 370,000) | Potency, µM (doses to about 76.9 µM), for the others: at the highest dose FP activity, negative = inhibition, most hits filed as inhibitors | fluorescence polarization, His-ERG Ets domain / labelled DNA | P11308; active = well fitted inhibition curve with a large enough effect in the polarisation, with a control signal flat; inconclusive = small, poorly fitted or top-dose-only effect, or effect the other way, or a change in a side signal; inactive = no such curve, though single readings can be large or run the other way; the % refers to the polarisation;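 note: polarization taken with two DNA probes labelled with fluorescein and Texas red; % of control where 0% means no effect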
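His-tagged ERG Ets domain (1 uM in the protein solution; 300mM KCl, 50mM Tris-HCl, 1mM EDTA, 1mM DTT, pH 7.5) received compound, then a probe mix of 5 nM fluorescein-DNA and 100nM Texas-615-DNA. Fluorescence polarization was read for both dyes.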
RECQ1 inh conf – confirmation of human RECQ1 helicase inhibitors | RECQ1 helicase DNA unwinding, fluorescence | Potency, µM (highest dose often 229 µM), for inactives: at the top dose activity change, negative = inhibition, most hits filed as inhibitors | actives 28% (n = 610) | AID 2708 | shares compounds with RECQ1 inh-1; note: % is set by controls: 0 for no effect and ±100 for the full control effect; nearly all actives have a fitted effect of over 45% in size
ADP FP counter – counter-screen for RECQ1 inhibitors: ADP displacement; shares compounds with RECQ1 inh-1; ADP fluorescence polarization displacement counterscreen; Potency, µM (series often up to 228 µM), for inactives: at the top dose activity change, negative = inhibition, usual class: inhibitors; actives 27% (n = 530); note: % is set by controls: 0 for no effect and ±100 for the full control effect; nearly all actives have a fitted effect of over 45% in size
RECQ1 inh-2 – blocks human RECQ1 DNA unwinding. shares compounds with RECQ1 inh-1. recombinant RECQ1 DNA unwinding, red fluorescence. Potency, µM (titrated, usually from 119 µM), inactives show at the top dose activity, negative = inhibition, most hits filed as inhibitors. actives 15% (n = 1,100); note: % is set by controls: 0 for no effect and ±100 for the full control effect; nearly all actives have a fitted effect of over 50% in size
The depositor's hits bear a star; i = inactive; ? = inconclusive; nt = no result given; [ ] = dose if it differs, or a comment. Unless noted, calls come from the whole dose curve; as a rule, active = well fitted curve in the direction sought with a large enough effect; inconclusive = small, poorly fitted or top-dose-only effect, or another doubt; inactive = no such curve, though single readings can be large; an effect the other way counts as inactive or inconclusive. Potency is the fitted concentration of half-maximal effect.

SMILES | GoLoco inh red | BLM inh | RECQ1 inh-1 | TR SRC2 fluor cs | TRb SRC2 PPI | ERG Ets-DNA blk | RECQ1 inh-2 | others
O=C1C=CC2=C3c4cc(O)c(O)cc4CC3(O)COC2=C1O (configuration not stated) | 2.51µM* | 15.8µM* | 1.26µM* | ? | 6.2% | 15.3% | nt | RECQ1 inh conf=11.2µM*;ADP FP counter=3.16µM*
CC(C)C(=O)OC(=O)C(C)C | nt | nt | nt | -1.4%[201 µM] | 4.7%[201 µM] | nt | nt
O=C(COC(=O)c1ccc(O)cc1)Nc1ccc(N2CCCCC2)cc1 | -17.9% | -1.5% | -1.3% | -4.3% | -9.2% | -12.4% | nt
COC(=O)c1ccccc1NC(=O)c1noc2c1CSc1ccccc1-2 | nt | -8.5% | nt | -1.1% | 3.7% | -3.9% | nt
CCOc1ccc(C(=O)/C=C/c2ccc(OC)c(OC)c2)cc1 | 3.2% | -5.5% | i | -2.8% | -2.8% | 1.8% | nt
O=C(O)CSc1nnc(Cc2ccccc2)n1Cc1ccccc1 | 4.0% | 1.4% | 1.2% | -0.2% | -6.1% | -3.9% | nt | RECQ1 inh conf=12.3%;ADP FP counter=9.1%
Cc1ccc2nc(COc3ccccc3NC(=O)c3ccc(F)cc3)cc(=O)n2c1 | nt | -3.8% | nt | -2.3% | 3.7% | -3.2% | nt
CCC(C(=O)Nc1cc(C(F)(F)F)ccc1Cl)n1nc(C)c2sc3ccccc3c2c1=O (configuration not stated) | nt | -6.6% | nt | 1.1% | -3.2% | 0.6% | nt
O=C(N/C=C/c1ccco1)OCc1ccccc1 | 66.6% | -14.0% | -11.7% | -1.9% | 0.4% | -8.0% | nt
CCCCOC(=O)c1ccc(NC(=O)/C(C#N)=C/c2ccc(-c3ccccc3)o2)cc1 | nt | -8.5% | nt | ? | -2.4% | 1.9% | nt
COC(=O)c1ccc(O)cc1 | -81.6% | 0.9% | -2.6% | 0.1% | 0.2% | 4.7% | nt
C=CCOc1ccccc1/C=c1\sc2nc(=O)c(C)nn2c1=O | 22.0% | -7.6% | ? | -3.0% | -4.8% | 3.9% | ?
O=C(CNS(=O)(=O)c1c(Cl)cccc1Cl)OCC(=O)c1ccc[nH]1 | 28.3% | -26.1% | ? | 2.0% | 1.7% | 2.5% | -22.6%
COc1cc(OC)cc(C2=Nn3c(nnc3-c3ccccc3OC)SC2)c1 | nt | -0.1% | -21.8% | -0.8% | 1.3% | nt | nt
Cc1c(F)c(N2CCNC(C)C2)cc2c1c(=O)c(C(=O)O)cn2C1CC1 (configuration not stated) | nt | -0.3% | nt | nt | nt | nt | nt
CCCCN1C(=O)/C(=C/C=C2\Oc3ccccc3N2CC)SC1=S | 119.6% | -4.2% | i | 17.8%[53 µM] | 24.3%[53 µM] | 45.7% | nt
Cc1cccc(OCc2ccc(-c3nc(C#N)c(NCCN(C)C)o3)o2)c1 | nt | 3.6% | nt | -7.2% | 2.1% | -0.1% | nt
Cc1[nH]c2ccccc2c1C(=O)CN1C(=O)C(=O)N(C2CCCC2)C1=O | 9.3% | -3.3% | -3.7% | 1.2% | -5.6% | 8.5% | nt
COc1c(C(CC(C)C)OC(C)=O)ccc2c1C(=O)OCc1cc(C)cc(O)c1O2 (configuration not stated) | -0.2% | -20.1% | ? | -4.8% | -0.9% | 14.0% | -12.8%
COc1ccc(/C=c2\sc3nc(-c4ccccc4OC)nn3c2=O)c(OC)c1 | 45.5% | 1.4% | -4.5% | -3.5% | 2.8% | -1.6% | nt
NS(=O)(=O)c1cccc(NS(=O)(=O)c2ccc(/C=C/C(=O)OCC(=O)c3ccc(Br)cc3)cc2)c1 | 11.1% | -14.0% | ? | 0.8% | 7.8% | 9.6% | -1.0%
C[N+]1(CC(=O)OC2CCCCCCCCCCC2)CCCC1 | -36.3% | 1.9% | -12.7% | 2.1% | 6.9% | 4.9% | nt
O=S(=O)(NCC(c1ccco1)S(=O)(=O)c1cccs1)c1ccc(F)c(C(F)(F)F)c1 (configuration not stated) | nt | -5.1% | nt | 0.6% | -8.8% | 9.2% | nt
COc1ccc(S(=O)(=O)/N=C2\C=C(Nc3ccc(O)cc3)C(=O)c3ccccc32)cc1 | nt | ? | nt | nt | nt | -9.5% | nt
CN(Cc1ccccc1)C(=O)Cn1c(=O)c2cccn2c2ccc(F)cc21 | nt | -6.3% | nt | -0.3% | -3.5% | 1.4% | nt
SMILES | GoLoco inh red | BLM inh | RECQ1 inh-1 | TR SRC2 fluor cs | TRb SRC2 PPI | ERG Ets-DNA blk | RECQ1 inh-2 | others
C[Si]1(C)O[Si](C)(C)O[Si](C)(C)O1 | nt | nt | nt | -0.2%[201 µM] | 6.8%[201 µM] | nt | nt
CCOC(=O)N1CCc2c(sc(N)c2C#N)C1 | 3.5% | -0.3% | -0.9% | -4.1% | -6.7% | 13.8% | nt
C[n+]1ccc(/C=C/c2ccc3ccccc3c2)cc1 | -29.0% | nt | 19.6% | -5.2% | -1.5% | nt | nt
CC1=NN(c2ccc(N)cc2)C(=O)C1 | -1.4% | -23.9% | ? | -15.9% | -5.7% | 2.5% | -1.6%
CC1=C(c2ccc(NN=C(C#N)C#N)cc2)NNC(=O)C1 | nt | -17.8% | nt | nt | nt | nt | nt
Cc1nc2cc(-c3ccc(Br)cc3)[nH]n2c(=O)c1Cl | nt | -6.4% | nt | nt | nt | -8.1% | nt
Cc1cc(C)n2nc(SCC(=O)Nc3ccccc3)nc2n1 | 9.4% | -2.8% | i | -2.2% | -1.5% | -4.6% | nt
Cc1nn(-c2ccccc2)c2nc(-c3ccco3)cc(C(=O)O)c12 | nt | 24.9% | 28.2µM* | -6.1% | 5.3% | 8.4% | -23.3%
COc1ccc(CCNC(=O)CCN2C(=O)C(C)Oc3ccc(C)cc32)cc1OC (configuration not stated) | 3.1% | 1.9% | i | -1.3% | -6.0% | -2.7% | nt
CCC(NC(=O)Nc1ccc(O)cc1)(C(F)(F)F)C(F)(F)F | 10.4% | -14.2% | ? | -10.0% | ? | 1.1% | -17.1%
CCc1ccc(/C=C/C(=O)c2cc(Br)ccc(=O)c2O)cc1 | 26.6% | -21.2% | ? | -8.2% | -20.2% | 7.2% | ?

Screening data from PubChem.
